# Laboratory results: the supplement of paper PMC6522484
# ± gives the standard deviation of the averaged measurements.
# Legend:
# [1] = system: DLD1; assay: cell viability (CellTiter-Glo) relative to plate median (fraction of plate median); higher = more viable cells; conditions: 10 µM, treatment time 24 h
# Method in brief: (§1)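 Colorectal cancer cell lines stably transduced with lentiviral TCF/Wnt firefly luciferase reporters (7TFP or TCF4/Wnt) were seeded in 384-well plates. 24 h later they received kinase inhibitor library compounds at a final 10 µM for 24 h. Parallel plates were read for firefly luciferase or CellTiterGlo luminescence on a Tecan F500 reader. Each well's signal was normalised to the plate median (webcellHTS2, additive, no log transformation), and the mean of two independent replicates is reported.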
# [2] = system: HCT116; assay: as above; conditions: 10 µM; treatment time 24 h; reporter: TCF4/Wnt
# Method in brief: as §1
# [3] = system: SW480; assay: as above; conditions: 10 µM; treatment time 24 h; reporter: 7TFP
# Method in brief: as §1
# [4] = system: DLD1; assay: cell viability (CellTiter-Glo) relative to plate median (fraction of plate median); higher = more viable cells; conditions: 5 µM; treatment time 24 h; reporter: 7TFP
# Method in brief: as §1, with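 “received” for “received kinase inhibitor”, “5” for “10”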
# [5] = system: HCT116; assay: as above; conditions: 5 µM; treatment time 24 h; reporter: TCF4/Wnt
# Method in brief: as §1, with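 “received” for “received kinase inhibitor”, “5” for “10”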
# [6] = system: SW480; assay: as above; conditions: 5 µM; treatment time 24 h; reporter: 7TFP
# Method in brief: as §1, with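 “received” for “received kinase inhibitor”, “5” for “10”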
# [7] = system: DLD1; assay: TCF/Wnt firefly luciferase reporter signal relative to plate median (fraction of plate median); higher = higher Wnt reporter signal; conditions: 5 µM; treatment time 24 h; reporter: 7TFP
# Method in brief: as §1, with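 “received” for “received kinase inhibitor”, “5” for “10”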
# [8] = system: SW480; assay: as above; conditions: 5 µM; treatment time 24 h; reporter: 7TFP
# Method in brief: as §1, with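 “received” for “received kinase inhibitor”, “5” for “10”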
# [9] = system: DLD1; assay: TCF/Wnt firefly luciferase reporter signal relative to plate median (fraction of plate median); higher = higher Wnt reporter signal; conditions: 10 µM, treatment time 24 h
# Method in brief: as §1
# [10] = system: HCT116; assay: as above; conditions: 10 µM; treatment time 24 h; reporter: TCF4/Wnt
# Method in brief: as §1
# [11] = system: SW480; assay: as above; conditions: 10 µM; treatment time 24 h; reporter: 7TFP
# Method in brief: as §1
compound,measurement,setting,value
CN[C@@H]1C[C@H]2O[C@@](C)([C@@H]1OC)n1c3ccccc3c3c4c(c5c6ccccc6n2c5c31)C(=O)NC4 [Staurosporine],cell viability,[1]; reporter: 7TFP,0.617 ± 0.047
same,cell viability,[1]; reporter: TCF4/Wnt,0.701 ± 0.067
same,cell viability,[2],0.23 ± 0.13
same,cell viability,[3],0.68 ± 0.25
same,cell viability,[4],0.837 ± 0.027
same,cell viability,[5],0.712 ± 0.0099
same,cell viability,[6],1.14 ± 0.035
same,TCF/Wnt firefly luciferase reporter signal,[7],0.583 ± 0.023
same,TCF/Wnt firefly luciferase reporter signal,[8],0.965 ± 0.045
same,TCF/Wnt firefly luciferase reporter signal,[9]; reporter: 7TFP,0.204 ± 0.069
same,TCF/Wnt firefly luciferase reporter signal,[9]; reporter: TCF4/Wnt,0.2 ± 0.04
same,TCF/Wnt firefly luciferase reporter signal,[10],0.103 ± 0.0065
same,TCF/Wnt firefly luciferase reporter signal,[11],0.346 ± 0.19
COc1cc([C@@H]2c3cc4c(cc3[C@H](O)[C@H]3COC(=O)[C@@H]23)OCO4)cc(OC)c1OC,cell viability,[4],1.04 ± 0.1
same,cell viability,[5],0.774 ± 0.025
same,cell viability,[6],1.22 ± 0.11
same,TCF/Wnt firefly luciferase reporter signal,[7],0.819 ± 0.052
same,TCF/Wnt firefly luciferase reporter signal,[8],0.887 ± 0.057
OCC(O)Cc1ccc2c(c1)OCO2 (stereo unspecified),cell viability,[4],1.03 ± 0.095
same,cell viability,[5],1.04 ± 0.014
same,cell viability,[6],1.02 ± 0.033
same,TCF/Wnt firefly luciferase reporter signal,[7],0.922 ± 0.091
same,TCF/Wnt firefly luciferase reporter signal,[8],0.985 ± 0.036
CCC(C)C(=O)c1c(O)c(C)c2oc3c(C)c(O)c(C(=O)C(C)CC)c(O)c3c2c1O (stereo unspecified),cell viability,[4],0.997 ± 0.033
same,cell viability,[5],0.95 ± 0.11
same,cell viability,[6],0.998 ± 0.045
same,TCF/Wnt firefly luciferase reporter signal,[7],0.9565 ± 0.0035
same,TCF/Wnt firefly luciferase reporter signal,[8],0.9575 ± 0.0092
O=C(O)CC[N+](=O)[O-] [BOVINOCIDIN (3-nitropropionic acid)],cell viability,[4],0.951 ± 0.025
same,cell viability,[5],1.05 ± 0.042
same,cell viability,[6],0.986 ± 0.02
same,TCF/Wnt firefly luciferase reporter signal,[7],1.01 ± 0.042
same,TCF/Wnt firefly luciferase reporter signal,[8],1.05 ± 0.1
C[C@H]1C(=O)O[C@@H]2CCN3CC=C(COC(=O)[C@](C)(O)[C@]1(C)O)[C@H]23,cell viability,[4],1 ± 0.023
same,cell viability,[5],1.04 ± 0.09
same,cell viability,[6],1.015 ± 0.0071
same,TCF/Wnt firefly luciferase reporter signal,[7],0.919 ± 0.035
same,TCF/Wnt firefly luciferase reporter signal,[8],0.998 ± 0.06
O=c1[nH]c2ccc(Cl)cc2c(N[C@@H]2CN3CCC2CC3)c1-c1nc2ccccc2[nH]1,cell viability,[1]; reporter: 7TFP,1.004 ± 0.0092
same,cell viability,[1]; reporter: TCF4/Wnt,1.06 ± 0.05
same,cell viability,[2],0.521 ± 0.25
same,cell viability,[3],0.992 ± 0.025
same,TCF/Wnt firefly luciferase reporter signal,[9]; reporter: 7TFP,2.27 ± 0.078
same,TCF/Wnt firefly luciferase reporter signal,[9]; reporter: TCF4/Wnt,2.27 ± 0.18
same,TCF/Wnt firefly luciferase reporter signal,[10],0.439 ± 0.17
same,TCF/Wnt firefly luciferase reporter signal,[11],1.8 ± 0.099
COC(=O)C1=CCCN(C)C1,cell viability,[4],0.991 ± 0.13
same,cell viability,[5],1.07 ± 0.042
same,cell viability,[6],1.1 ± 0.099
same,TCF/Wnt firefly luciferase reporter signal,[7],1.07 ± 0.11
same,TCF/Wnt firefly luciferase reporter signal,[8],1.05 ± 0.064
Cc1cc(O)cc2oc(=O)c3c(O)cc(O)cc3c12 [Alternariol],cell viability,[4],0.914 ± 0.017
same,cell viability,[5],0.919 ± 0.013
same,cell viability,[6],1.01 ± 0.03
same,TCF/Wnt firefly luciferase reporter signal,[7],0.861 ± 0.12
same,TCF/Wnt firefly luciferase reporter signal,[8],0.992 ± 0.097
COc1c2c(c(CC=C(C)C)c3oc(=O)c(-c4ccc(O)cc4)c(O)c13)OC(C)(C)C=C2,cell viability,[4],0.9495 ± 0.0021
same,cell viability,[5],0.985 ± 0.064
same,cell viability,[6],1.01 ± 0.035
same,TCF/Wnt firefly luciferase reporter signal,[7],0.969 ± 0.016
same,TCF/Wnt firefly luciferase reporter signal,[8],0.985 ± 0.012
Cl[C@H]1[C@H](Cl)[C@@H](Cl)[C@@H](Cl)[C@H](Cl)[C@H]1Cl,cell viability,[4],1.05 ± 0.014
same,cell viability,[5],1.035 ± 0.0071
same,cell viability,[6],1.04 ± 0.042
same,TCF/Wnt firefly luciferase reporter signal,[7],1.05 ± 0.05
same,TCF/Wnt firefly luciferase reporter signal,[8],1.15 ± 0.05
C[C@@H]1CC[C@H]2[C@@H](C)C(=O)O[C@@H]3O[C@@]4(C)CC[C@@H]1[C@]32OO4,cell viability,[4],1.04
same,cell viability,[5],1.09 ± 0.14
same,cell viability,[6],1.145 ± 0.0071
same,TCF/Wnt firefly luciferase reporter signal,[7],1 ± 0.023
same,TCF/Wnt firefly luciferase reporter signal,[8],0.984 ± 0.066
CCC[C@H]1CCCCN1,cell viability,[4],1.01 ± 0.021
same,cell viability,[5],0.936 ± 0.046
same,cell viability,[6],0.983 ± 0.039
same,TCF/Wnt firefly luciferase reporter signal,[7],1.04
same,TCF/Wnt firefly luciferase reporter signal,[8],1.05 ± 0.087
CC1(C)C(=O)C=C[C@]2(C)[C@H]3CC[C@@]4(C)[C@H](c5ccoc5)OC(=O)[C@H]5O[C@]54[C@]3(C)[C@H](O)C[C@@H]12,cell viability,[4],1.01 ± 0.12
same,cell viability,[5],1.08 ± 0.028
same,cell viability,[6],0.989 ± 0.016
same,TCF/Wnt firefly luciferase reporter signal,[7],0.904 ± 0.028
same,TCF/Wnt firefly luciferase reporter signal,[8],0.972 ± 0.097
CNNC,cell viability,[4],0.936 ± 0.021
same,cell viability,[5],0.866 ± 0.11
same,cell viability,[6],0.945 ± 0.017
same,TCF/Wnt firefly luciferase reporter signal,[7],1.03 ± 0.14
same,TCF/Wnt firefly luciferase reporter signal,[8],0.894 ± 0.14
C=CCc1cc(OC)c2c(c1OC)OCO2,cell viability,[4],0.962 ± 0.15
same,cell viability,[5],0.864 ± 0.057
same,cell viability,[6],0.994 ± 0.023
same,TCF/Wnt firefly luciferase reporter signal,[7],0.876 ± 0.099
same,TCF/Wnt firefly luciferase reporter signal,[8],0.976 ± 0.033
CC1C=CC=CCCC=CC=CC=CC=CC(OC2OC(C)C(O)C(N)C2O)CC2OC(O)(CC(O)C(O)CCC(O)CC(O)CC(O)CC(=O)OC(C)C(C)C1O)CC(O)C2C(=O)O (stereo unspecified),cell viability,[4],0.932 ± 0.04
same,cell viability,[5],0.906 ± 0.023
same,cell viability,[6],0.973 ± 0.031
same,TCF/Wnt firefly luciferase reporter signal,[7],0.874 ± 0.0014
same,TCF/Wnt firefly luciferase reporter signal,[8],0.762 ± 0.0092
O=C1CC[C@@]2(O)[C@H]3Cc4ccc(O)c5c4[C@@]2(CCN3CC2CC2)[C@H]1O5,cell viability,[4],1.02 ± 0.093
same,cell viability,[5],0.914 ± 0.19
same,cell viability,[6],1.04 ± 0.035
same,TCF/Wnt firefly luciferase reporter signal,[7],0.985 ± 0.12
same,TCF/Wnt firefly luciferase reporter signal,[8],1.03 ± 0.028
COP(=S)(OC)Oc1ccc(SC)c(C)c1,cell viability,[4],1 ± 0.014
same,cell viability,[5],1.07 ± 0.085
same,cell viability,[6],1.04 ± 0.042
same,TCF/Wnt firefly luciferase reporter signal,[7],1.07 ± 0.028
same,TCF/Wnt firefly luciferase reporter signal,[8],1.01 ± 0.1
COc1cc2c(cc1OC)[C@@H]1C(=O)c3ccc(OC)c(CC=C(C)C)c3O[C@@H]1CO2,cell viability,[4],0.943 ± 0.11
same,cell viability,[5],0.849 ± 0.042
same,cell viability,[6],0.992 ± 0.011
same,TCF/Wnt firefly luciferase reporter signal,[7],0.848 ± 0.069
same,TCF/Wnt firefly luciferase reporter signal,[8],0.947 ± 0.13
CCCC(C)(COC(N)=O)COC(=O)NC(C)C (stereo unspecified),cell viability,[4],1.06 ± 0.014
same,cell viability,[5],0.994 ± 0.14
same,cell viability,[6],0.97 ± 0.0042
same,TCF/Wnt firefly luciferase reporter signal,[7],0.887 ± 0.088
same,TCF/Wnt firefly luciferase reporter signal,[8],0.992 ± 0.082
COc1cc2c(c(OC)c1OC)-c1ccc(OC)c(=O)cc1[C@@H](NC(C)=O)CC2,cell viability,[4],1.1 ± 0.057
same,cell viability,[5],0.636 ± 0.016
same,cell viability,[6],1.22 ± 0.099
same,TCF/Wnt firefly luciferase reporter signal,[7],0.77 ± 0.22
same,TCF/Wnt firefly luciferase reporter signal,[8],0.802 ± 0.13
CCCCCCCCCc1ccc(O)cc1,cell viability,[4],1.03 ± 0.028
same,cell viability,[5],0.999 ± 0.016
same,cell viability,[6],0.946 ± 0.0071
same,TCF/Wnt firefly luciferase reporter signal,[7],1.19 ± 0.092
same,TCF/Wnt firefly luciferase reporter signal,[8],1.17 ± 0.05
CC(=O)CC1CCCCN1 (stereo unspecified),cell viability,[4],0.961 ± 0.055
same,cell viability,[5],1.03 ± 0.043
same,cell viability,[6],0.993 ± 0.0099
same,TCF/Wnt firefly luciferase reporter signal,[7],0.92 ± 0.09
same,TCF/Wnt firefly luciferase reporter signal,[8],0.977 ± 0.018
O=C1CCC[C@@H]2[C@H]3C[C@@H](CN12)[C@@H]1CCCCN1C3.[O-][Cl+3]([O-])([O-])O,cell viability,[4],1.01 ± 0.024
same,cell viability,[5],0.956 ± 0.053
same,cell viability,[6],0.976 ± 0.021
same,TCF/Wnt firefly luciferase reporter signal,[7],0.922 ± 0.022
same,TCF/Wnt firefly luciferase reporter signal,[8],0.97 ± 0.018
CN1[C@@H]2CC[C@H]1C[C@@H](OC(=O)[C@H](CO)c1ccccc1)C2,cell viability,[4],1.06 ± 0.14
same,cell viability,[5],1.09
same,cell viability,[6],1 ± 0.086
same,TCF/Wnt firefly luciferase reporter signal,[7],0.974 ± 0.11
same,TCF/Wnt firefly luciferase reporter signal,[8],1.05 ± 0.028
C[C@H](N)[C@H](O)c1ccc(O)c(O)c1,cell viability,[4],0.971 ± 0.042
same,cell viability,[5],1.05 ± 0.057
same,cell viability,[6],1.09 ± 0.17
same,TCF/Wnt firefly luciferase reporter signal,[7],1.004 ± 0.0085
same,TCF/Wnt firefly luciferase reporter signal,[8],0.9685 ± 0.0078
